A selection: hits, their analogues and other compounds. The true share with any hit is near 4.6%.
Peg3 promoter – Peg3 promoter activity inhibition | HeLa PEG-Prom luciferase reporter, luminescence, overnight | inhibition, % at 20 µM | 1.7% of 360,000 active;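 active means inhibition of at least 50% at 20 µM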
Mdm2-MdmX inh – inhibitors of human Mdm2/MdmX interaction; AID 485346; O15151+Q00987; SaOS-2 split-luciferase Mdm2/MdmX complementation, luminescence; 3% of 330,000 active; inhibition, % at 8 µM;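 active means inhibition of at least 50% at 8 µM in the primary screen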
Target sequence (O15151 whole entry, looked up): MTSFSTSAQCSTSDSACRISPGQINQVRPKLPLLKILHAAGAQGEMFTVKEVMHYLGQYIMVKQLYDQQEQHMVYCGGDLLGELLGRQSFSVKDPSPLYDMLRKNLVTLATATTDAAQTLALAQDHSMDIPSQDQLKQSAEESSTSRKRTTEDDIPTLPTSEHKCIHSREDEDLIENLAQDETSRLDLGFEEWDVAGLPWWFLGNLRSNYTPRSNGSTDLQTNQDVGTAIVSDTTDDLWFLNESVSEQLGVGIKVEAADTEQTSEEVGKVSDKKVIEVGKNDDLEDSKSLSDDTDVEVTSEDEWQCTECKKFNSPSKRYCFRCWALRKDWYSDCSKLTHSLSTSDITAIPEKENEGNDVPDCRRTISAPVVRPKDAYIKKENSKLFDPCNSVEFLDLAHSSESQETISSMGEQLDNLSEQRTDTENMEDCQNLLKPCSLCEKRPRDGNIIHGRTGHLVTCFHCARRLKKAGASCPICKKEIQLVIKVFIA
Target sequence (Q00987 whole entry, looked up): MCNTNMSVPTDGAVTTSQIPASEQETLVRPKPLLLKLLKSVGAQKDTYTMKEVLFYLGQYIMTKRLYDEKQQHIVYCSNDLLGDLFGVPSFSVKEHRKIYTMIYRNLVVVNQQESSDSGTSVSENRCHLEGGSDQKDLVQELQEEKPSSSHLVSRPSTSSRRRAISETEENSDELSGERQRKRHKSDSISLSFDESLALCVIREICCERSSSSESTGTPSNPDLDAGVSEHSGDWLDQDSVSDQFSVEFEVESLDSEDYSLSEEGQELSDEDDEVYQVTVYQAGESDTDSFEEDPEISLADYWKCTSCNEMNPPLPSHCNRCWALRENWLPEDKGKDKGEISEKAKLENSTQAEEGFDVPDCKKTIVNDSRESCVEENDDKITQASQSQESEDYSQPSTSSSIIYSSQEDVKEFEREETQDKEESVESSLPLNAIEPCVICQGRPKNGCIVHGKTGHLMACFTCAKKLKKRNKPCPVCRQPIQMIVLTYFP
ABHD5-PLIN5 inh – ABHD5-PLIN5 protein interaction inhibition; Split G. princeps luciferase complementation, luminescence, 4 h; Q00G26+Q8WTS1; 0.78% of 360,000 active; inhibition, % at 4 µM;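 active means inhibition above the mean inhibition across every tested compound plus 3 SD, cut at about 22% in these data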;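 further: 0% = DMSO only wells and the 100% control is not disclosed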
HIF-2a block – HIF-2a inhibition; 0.72% of 360,000 active; 786-0 RCC cells HIF-2a reporter, luciferase luminescence, overnight; inhibition, % at 18.8 µM;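 active means inhibition of the luminescence signal of 40% or more relative to plate controls, in a single-dose primary screen at 18.75 µM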
KKLEB tox – reduces viability of KKLEB cystic fibrosis airway cells; activity change (cytotoxicity), % at 5 µM; KKLEB CF airway cells viability, ATPlite luminescence, overnight; stronger effect = lower value; cells stimulated with P. aeruginosa culture filtrate; AID 602141; 0.36% of 360,000 active;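 active means corrected activity change at or below -50% at 5 µM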
CF NFkB inh – cystic fibrosis NF-kB activation inhibition; KKLEB NF-kB-GFP reporter, PAF-induced, GFP fluorescence overnight; inhibition, % at 5 µM; 0.86% of 360,000 active; AID 588850;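 active means at least 50% inhibition at 5 µM, scaled per plate between neutral and stimulator controls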;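 further: PAF is a Pseudomonas aeruginosa culture filtrate used as stimulus; plate controls were PAF-stimulated DMSO wells for no effect and unstimulated DMSO wells for full effect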
Mdm2 MdmX conf – confirmation of human Mdm2/MdmX interaction inhibitors; shares compounds with Mdm2-MdmX inh; Mdm2-MdmX binding, luminescent assay; inhibition, % at 8 µM; 55% of 10,000 active; AID 489028; in the data active means inhibition above about 40%
Full FLuc ctr – full-length luciferase inhibition in Mdm2/MdmX counter-screen | inhibition, % at 8 µM | SaOS-2 full-length luciferase counterscreen, luminescence | shares compounds with Mdm2-MdmX inh | 77% of 6,200 active | AID 504607;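 active means mean inhibition at 8 µM reaching about 37%, which flags the compound as non-specific, limit read from the data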;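 further: p53-null SaOS-2 cells with luciferase driven by a doxycycline-inducible promoter; compound on cells about two nights before reading with doxycycline added after day one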
The depositor's hits bear a star; x = no result given.

SMILES | Peg3 promoter | Mdm2-MdmX inh | ABHD5-PLIN5 inh | HIF-2a block | KKLEB tox | CF NFkB inh | Mdm2 MdmX conf | Full FLuc ctr
Cc1cc(C)c(Cn2c(=O)[nH][nH]c2=O)cc1Cn1c(=O)[nH][nH]c1=O | -15 | x | -2 | 1 | -7 | 8 | x | x
Cc1ccccc1-n1c(SCC(=O)Nc2ccccc2Cl)nc2n[nH]c(C)c2c1=N | 35 | 66* | 0 | 13 | 2 | -3 | 12 | x
Cc1cccc(N(C(=O)C(F)(F)F)C(C(=O)NC2CCCCC2)c2cccs2)c1 (configuration not stated) | 9 | 24 | -5 | -11 | 8 | -8 | x | x
CCOC(=O)c1c(CN(C)C)n(C)c2c(O)c(N=NC(N)=O)c3ccc(Br)cc3c12 | 8 | 77* | -13 | 13 | -2 | -42 | 47* | 28
COC(=O)c1ccccc1NC(=O)c1c(O)c2c([nH]c1=O)CCCC2 | -22 | 56* | -5 | -6 | -4 | 8 | 11 | x
O=C(NCC1CCN(Cc2ccc(F)cc2)CC1)C1CCCN(c2ncnc3c2nc2n3CCCCC2)C1 (configuration not stated) | 22 | 20 | 5 | 17 | -9 | 2 | x | x
Cc1sc(NC(=O)c2ccccc2)c(C(c2ccc(Cl)cc2)N2CCN(CCO)CC2)c1C (configuration not stated) | 18 | 54* | 12 | -27 | -20 | 26 | 37 | 84*
Cc1ccccc1C(=O)N1CCC[C@@H]1C(=O)N1CCC[C@H]1C(=O)NCc1ccncc1 | x | x | 3 | 2 | x | x | x | x
Cc1c(C(=O)OCC(=O)NC2CC2)oc2ccc(Br)cc12 | -41 | 29 | -10 | -14 | -2 | -2 | x | x
Oc1c(Cl)cc(Cl)cc1Sc1cc(Cl)cc(Cl)c1O | x | 100* | x | x | x | x | 92* | 17
CCCCN(C(=O)c1cnccn1)c1c(N)n(CCC)c(=O)[nH]c1=O | -4 | 19 | 8 | 17 | 18 | -32 | x | x
CC1=C(C(=O)N(C(C)C)C(C)C)CC(CC(=O)NC2CCCC2)C(=O)N1CCC1=CCCCC1 (configuration not stated) | 0 | x | 0 | 3 | -8 | -4 | x | x
Cc1cccc(NC(=O)CSc2nc3[nH]ncc3c(=O)n2-c2ccccc2)c1 | x | 22 | x | x | x | x | x | x
CCOCCN1CCN(C2c3ccccc3CSc3ccccc32)CC1 (configuration not stated) | 0 | 23 | -2 | 5 | -4 | 4 | x | x
CC1(C)CC(=O)C2=C(C1)N=C1c3ccccc3C(=O)C1C2c1ccc(Cl)cc1 (configuration not stated) | 58* | 56* | 22* | 47* | 4 | 35 | 14 | x
Cc1ccc(C)c(OCCC(=O)Nc2ccc3c(c2)OCO3)c1 | -22 | 16 | 5 | -46 | 5 | 7 | x | x
COc1cccc(-c2c(-c3cc(OC)cc(OC)c3)n(C)c3ccc(-c4cnc(N5CCOCC5)nc4)cc23)c1 | 49 | 71* | -3 | 13 | -48 | 46 | -6 | x
Cc1cc(C)nc(NC(N)=NCCc2c[nH]c3ccccc23)n1 | 31 | 72* | 7 | 26 | 4 | 5 | 52* | 54*
CCc1nc2c(OCc3c(C)noc3C)cccn2c1N(C=O)Cc1ccc(OC)cc1 | 12 | x | -3 | 9 | 3 | -3 | x | x
Cc1ccnc2c1ccc1c(C)ccnc12 | -8 | 84* | -23 | -161 | -9 | 22 | 85* | 18
CC1(C(=O)Nc2cccc(NS(C)(=O)=O)c2)CCN1CCc1ccccc1 (configuration not stated) | 9 | x | -4 | 17 | 2 | -23 | x | x
COc1ccc(/C=N/NC(=O)c2ccn[nH]2)cc1COc1ccc([N+](=O)[O-])c(C)c1 | 11 | 24 | -10 | -39 | 2 | 2 | x | x
O=C(Cc1ccc(-c2ccccc2)cc1)Nc1ccccn1 | -122 | 69* | -24 | -190 | -19 | 20 | 55* | 62*
CS(=O)(=O)c1cnc(-c2ccccc2)nc1Sc1ccc(F)cc1 | 5 | 14 | -2 | -7 | -14 | 28 | x | x
Cc1ccc(S(=O)(=O)NC(=O)C2(C)CCN2C(=O)Cc2ccc(C(C)(C)C)cc2)cc1 (configuration not stated) | 8 | x | -5 | 11 | -7 | 10 | x | x
SMILES | Peg3 promoter | Mdm2-MdmX inh | ABHD5-PLIN5 inh | HIF-2a block | KKLEB tox | CF NFkB inh | Mdm2 MdmX conf | Full FLuc ctr
COc1ccc(-c2cc(-c3c(O)c(OC)c4occc4c3OC)[nH]n2)cc1OC | -75 | 60* | -1 | -277 | 17 | -53 | 31 | 93*
Cc1ccc(S(=O)(=O)c2nc(S(=O)(=O)c3ccccc3)sc2N2CCN(C)CC2)cc1 | 33 | 61* | 2 | -19 | -4 | 14 | 47* | 24
C[C@@H]1CN([C@@H](C)CO)C(=O)c2cc(Br)cnc2O[C@@H]1CN(C)S(C)(=O)=O | 6 | x | 6 | 4 | 1 | 14 | x | x
O=C(Nc1ccc(C(=O)O)cc1)/C(=C\c1ccc2c(c1)OCO2)NC(=O)c1ccccc1Cl | 1 | x | 9 | 1 | -6 | 12 | x | x
CCC(=O)O[C@]1(C(=O)SCF)[C@H](C)C[C@H]2[C@@H]3C[C@H](F)C4=CC(=O)C=C[C@]4(C)[C@@]3(F)[C@@H](O)C[C@@]21C | x | 22 | x | x | x | x | x | x
Cc1ccc(S(=O)(=O)Nc2cccc(C(=O)NCC3CCCO3)c2)cc1F (configuration not stated) | 6 | 11 | -9 | 9 | 6 | -14 | x | x
O=C(O)Cn1c2ccccc2c2ccccc21 | 5 | 1 | 5 | 18 | 9 | 9 | x | x
Cc1ccc(NC(=O)CSc2nc3ccc(Nc4nc(N5CCOCC5)nc(N5CCOCC5)n4)cc3s2)cc1 | 6 | 95* | 0 | 11 | -42 | 50 | 41* | 26
NC(=O)[C@H]1CC2(CC(c3cccc(NC(=O)CC(c4ccccc4)c4ccccc4)c3)=NO2)CN1C(=O)CC(c1ccccc1)c1ccccc1 (some centres not stated) | 26 | 68* | 5 | -12 | -8 | 18 | 52* | 57*
CC(=O)Nc1ccc(S(=O)(=O)NCC(=O)OC(C)c2ccccc2Cl)cc1 (configuration not stated) | 18 | 8 | 5 | 0 | -3 | -3 | x | x
Cc1c(C#N)c(NC(=O)CCl)n(Cc2ccc(F)cc2)c1C | 58* | 89* | 4 | 26 | -58* | 73* | 51* | 43*
Cc1cccc(N=Nc2ccc(O)c3ncccc23)c1 | -102 | 73* | -2 | -94 | 3 | -4 | 89* | 22
COc1ccc(-c2csc3nc(-c4ccccc4OC)oc(=O)c23)cc1 | 25 | 59* | -2 | 14 | -20 | 12 | 24 | x
CSc1ccc(-c2nc3cnccn3c2Nc2ccc3c(c2)OCO3)cc1 | 26 | 55* | 13 | 0 | -17 | 18 | 11 | x
Cc1ccc2c(c1)sc(=NC(=O)C1CC1)n2C | -220 | -83 | -4 | -208 | 7 | -22 | x | x
COc1cccc(O)c1CN1CCC(C(=O)Nc2ccc(-c3cccc(C)c3)cc2)CC1 | 106* | 81* | 8 | -4 | -32 | 20 | 40* | 90*
Cc1ccc(C(=O)O)cc1NC(=S)NC(=O)c1ccc(COc2ccccc2)cc1 | -36 | 28 | -2 | -153 | 2 | 26 | x | x
Cc1ccc2cc(CN(CCCN(C)C)C(=S)NCc3ccccc3)c(=O)[nH]c2c1C | 41 | 55* | 23* | 7 | -14 | 19 | 31 | x
N#CCSc1nc2c(sc(=S)n2Cc2ccco2)c(=O)n1-c1ccc(F)cc1 | 41 | 61* | 8 | 36 | 2 | 9 | 58* | 32

Assay outcomes (PubChem BioAssay)
